# Results taken from PubChem BioAssay AID504333 (National Center for Advancing Translational Sciences (NCATS), 2011).
# Out of some 360,000 compounds screened, about 16,000 (4.4%) were called active. Inconclusive results (about 9%) are left out. Only a selection was taken, and actives are over-represented in it overall. Unmarked numbers belong to inactive results. Calls come from the whole dose curve; as a rule, active = well fitted inhibition curve with a large enough effect; inconclusive = small, poorly fitted or top-dose-only effect; inactive = no such curve, though single readings can be large or run the other way.
# Target: Bromodomain adjacent to zinc finger domain protein 2B (Homo sapiens) (UniProt Q9UIF8)
# Sequence (Q9UIF8 whole entry, looked up, the tested form may be a part): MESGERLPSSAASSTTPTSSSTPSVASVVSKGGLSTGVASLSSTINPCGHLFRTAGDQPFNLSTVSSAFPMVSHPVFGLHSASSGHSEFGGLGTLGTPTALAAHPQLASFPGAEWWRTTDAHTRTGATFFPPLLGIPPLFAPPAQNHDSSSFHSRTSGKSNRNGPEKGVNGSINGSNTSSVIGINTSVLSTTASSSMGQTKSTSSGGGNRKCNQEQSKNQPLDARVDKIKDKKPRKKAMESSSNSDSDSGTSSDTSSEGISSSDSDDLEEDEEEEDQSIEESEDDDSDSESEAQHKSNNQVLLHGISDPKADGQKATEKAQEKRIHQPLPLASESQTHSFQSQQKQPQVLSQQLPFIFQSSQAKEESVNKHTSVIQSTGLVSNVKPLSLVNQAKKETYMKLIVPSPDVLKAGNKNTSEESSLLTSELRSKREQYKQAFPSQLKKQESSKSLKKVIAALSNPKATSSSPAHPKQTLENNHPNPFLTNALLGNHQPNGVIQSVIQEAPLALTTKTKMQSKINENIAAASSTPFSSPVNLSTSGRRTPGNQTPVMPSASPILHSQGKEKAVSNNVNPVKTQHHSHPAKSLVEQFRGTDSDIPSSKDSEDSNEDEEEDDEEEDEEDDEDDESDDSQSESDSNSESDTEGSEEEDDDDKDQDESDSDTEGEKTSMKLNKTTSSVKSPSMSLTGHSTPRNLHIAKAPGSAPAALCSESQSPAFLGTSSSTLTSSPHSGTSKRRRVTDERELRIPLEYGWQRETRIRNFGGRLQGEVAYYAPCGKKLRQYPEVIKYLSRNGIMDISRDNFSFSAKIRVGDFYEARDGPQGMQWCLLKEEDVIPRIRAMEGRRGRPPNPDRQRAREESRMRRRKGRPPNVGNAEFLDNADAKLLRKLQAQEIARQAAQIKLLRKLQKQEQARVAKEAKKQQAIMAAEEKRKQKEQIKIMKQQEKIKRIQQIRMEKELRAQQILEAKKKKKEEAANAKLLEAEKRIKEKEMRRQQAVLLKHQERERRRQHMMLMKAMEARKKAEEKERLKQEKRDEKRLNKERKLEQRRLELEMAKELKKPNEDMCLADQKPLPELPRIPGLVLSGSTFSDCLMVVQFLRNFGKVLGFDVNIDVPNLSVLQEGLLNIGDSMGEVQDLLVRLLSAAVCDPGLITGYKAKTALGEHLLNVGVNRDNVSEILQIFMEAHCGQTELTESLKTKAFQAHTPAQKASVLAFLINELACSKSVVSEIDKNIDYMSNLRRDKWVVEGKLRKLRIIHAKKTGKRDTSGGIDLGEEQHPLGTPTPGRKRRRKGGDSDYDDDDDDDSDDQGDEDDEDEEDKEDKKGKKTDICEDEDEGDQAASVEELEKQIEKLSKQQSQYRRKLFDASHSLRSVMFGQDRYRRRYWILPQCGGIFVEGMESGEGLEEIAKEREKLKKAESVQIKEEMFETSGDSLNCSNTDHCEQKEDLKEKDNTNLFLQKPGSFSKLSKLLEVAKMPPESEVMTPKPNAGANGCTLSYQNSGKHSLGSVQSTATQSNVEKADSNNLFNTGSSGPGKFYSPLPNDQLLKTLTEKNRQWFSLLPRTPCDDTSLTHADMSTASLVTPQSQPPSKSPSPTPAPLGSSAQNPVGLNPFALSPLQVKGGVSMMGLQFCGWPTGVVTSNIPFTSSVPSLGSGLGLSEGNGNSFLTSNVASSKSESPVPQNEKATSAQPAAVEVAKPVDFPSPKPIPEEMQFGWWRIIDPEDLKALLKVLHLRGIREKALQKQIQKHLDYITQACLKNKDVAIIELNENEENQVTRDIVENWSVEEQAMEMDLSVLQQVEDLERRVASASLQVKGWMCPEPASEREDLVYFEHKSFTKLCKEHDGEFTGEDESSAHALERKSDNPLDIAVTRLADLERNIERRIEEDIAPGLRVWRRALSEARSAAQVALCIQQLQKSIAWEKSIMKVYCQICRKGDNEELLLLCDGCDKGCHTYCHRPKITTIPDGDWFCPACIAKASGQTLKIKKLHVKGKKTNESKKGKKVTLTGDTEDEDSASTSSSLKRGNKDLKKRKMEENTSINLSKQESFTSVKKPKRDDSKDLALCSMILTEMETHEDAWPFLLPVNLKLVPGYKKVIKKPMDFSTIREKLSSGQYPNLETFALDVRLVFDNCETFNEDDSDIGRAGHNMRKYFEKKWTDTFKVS
# Assay: qHTS Assay for Inhibitors of BAZ2B; note: nearly all actives have a fitted effect of over 60% in size
# Conditions: AlphaScreen BAZ2B-H3K14Ac peptide displacement; series mostly up to 114 µM; activity change, negative = inhibition: at the top concentration
# Procedure, shortened: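 Multi-concentration screen (max 110 uM) measuring displacement of acetylated histone H3 peptide from BAZ2B by AlphaScreen, using 50 nM protein, 50 nM peptide and 10 ug/mL streptavidin donor plus Ni-chelate acceptor beads.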
# % is set by controls: 0 for no effect and ±100 for the full control effect; potency is the fitted concentration of half-maximal effect.
SMILES,"activity change, negative = inhibition",Potency
O=C(CCS(=O)(=O)c1ccccc1)NC1CCCC1,-1.71%,–
COc1ccc(C(c2nnnn2Cc2cccs2)N2CCN(c3ccccc3)CC2)cc1OC (stereo not given),-35.7%,–
Cc1oc(C)c2c(=O)cc(-c3ccc4c(c3)OCO4)cc(OC(=O)c3ccc(Cl)cc3)c12,-15.3%,–
CC(=O)N/N=C/c1cc2c(cc1[N+](=O)[O-])OCO2,-9.58%,–
OCCN1CCN(C(=S)c2ccc(-c3ccccc3)cc2)CC1,-7.79%,–
Cc1ccc(NC2=C(c3ccc(C(F)(F)F)cc3)C(=O)c3ccccc32)cc1F,-12.8%,–
CCOC(=O)c1cccc(NC(=O)c2cc(S(=O)(=O)N3CCCC(C)C3)cn2C)c1 (stereo not given),-18.7%,–
CCOC(=O)c1cc(-c2ccc(OC)c(S(=O)(=O)Nc3ccc(OC)cc3OC)c2)on1,-17.2%,–
COc1cccc(C(=O)Nc2ccc(N3CCN(C(=O)c4ccco4)CC3)cc2)c1,-12.1%,–
COc1ccccc1Nc1nc(N)nc(CSC(=S)N2CCOCC2)n1,-23.7%,–
CN(CCOc1ccccc1)C(=O)c1cc(-c2ccco2)nc2ccccc12,–,44.7 µM (active)
COC(=O)c1ccc(COc2ccc(/C=C/C(=O)c3ccc(OC)c(CSCC(=O)O)c3)cc2OC)cc1,–,39.8 µM (active)
CC(C)(C)OC(=O)NCCCCCNC(=O)c1[nH]cnc1C(=O)Nc1nccs1,–,31.6 µM (active)
O=C(O)CCC(=O)N(Cc1ccccc1)Cc1ccccc1,1.67%,–
Oc1ccc(/C=N/N(Cc2ccccc2)c2ccccc2)cc1,–,39.8 µM (active)
CCOC(=O)c1c(NC(=O)CSc2nnc(CN3CCOCC3)n2C)sc2c1CCCC2,-26.7%,–
COc1ccccc1-c1nnc(SCC(N)=O)o1,-1.92%,–
CC(=O)N1CCN(c2ccc(NCc3ccc(C(C)C)cc3)cc2)CC1,–,35.5 µM (active)
COc1ccccc1CCNC(=O)c1cccn1-c1nnc(N2CCCCC2)s1,-16.4%,–
Cc1ccc(N/C=C/C(=O)c2ccccc2)cc1C,-4.96%,–
Cc1cccc(NC(=O)CSc2nc(-c3ccco3)cc(C(F)(F)F)n2)c1C,-0.898%,–
CC1=Nc2cc(C(=O)N3CCC(C)CC3)ccc2Sc2ccc(Cl)cc21,-31.1%,–
COc1cc2c(cc1O)[C@H](Cc1ccc(Oc3cc(C[C@@H]4NCCc5cc(OC)c(O)cc54)ccc3O)cc1)NCC2,–,39.8 µM (active)
Cc1nnc(NCc2ccccc2)c2c1nnn2Cc1ccc(F)cc1,-0.128%,–
CC1CCCC(C)N1C(=O)CN1CCN(c2nc(-c3ccc(F)cc3)cs2)CC1 (stereo not given),–,70.8 µM (active)

SMILES,"activity change, negative = inhibition",Potency
COc1ccccc1C(=O)Nc1c(C(=O)N(C)Cc2ccccc2)sc2nc(C)c(Cl)c(C)c12,-26%,–
CCCNC(=O)C(CC)n1nc(CC)n2c(cc3oc(C)cc32)c1=O (stereo not given),-2.51%,–
Cc1ccc(-n2ccc(=O)c(C(=O)O)n2)cc1,3.19%,–
COc1cc(OC)c(NC(=O)c2c3c(nn2C)-c2ccccc2SC3)cc1Cl,-15.7%,–
Cc1cc(=O)n2[nH]c(-c3cccc(Cl)c3)cc2n1,-1.33%,–
COc1ccc(Nc2ncc(F)c(N3CCOCC3)n2)cc1,-27%,–
COc1cccc(C2/C(=C(/O)c3ccc(F)cc3)C(=O)C(=O)N2CCN(C)C)c1 (stereo not given),16.7%,–
CCOC(=O)C1=C(c2ccc(OC)cc2)C(=O)c2ccccc2C1=O,–,20 µM (active)
CCCN1CCc2nc(N3CCN(C)CC3)ncc2C1,3.12%,–
Clc1cccc(Cl)c1OCCOCCNCc1ccccc1,–,56.2 µM (active)
CCOC(=O)c1c(NC(=O)c2ccc(S(=O)(=O)N3CCCC(C)C3)cc2)sc2c1CCN(C(C)C)C2 (stereo not given),1.44%,–
COc1ccc(CCNC(=O)CCCn2c(=O)c3ccccc3n(Cc3ccc(C)cc3)c2=O)cc1OC,-3.19%,–
c1ccc(C2c3[nH]c4ccccc4c3CCN2Cc2cccn2-c2cccnc2)nc1 (stereo not given),–,31.6 µM (active)
COc1ccc(SCc2cc(=O)c3ccc(C)c(C)c3[nH]2)cc1,8.96%,–
CN(C)CCOC1c2ccccc2-c2ccccc21,-16.4%,–
Cc1ccc(NC(=O)c2cc(S(=O)(=O)NCCC3=CCCCC3)ccc2F)cc1C,-1.61%,–
CCc1cccc(C)c1NS(=O)(=O)c1ccc(-c2cc(C)no2)s1,2.64%,–
Cc1nnc(SCC(=O)Nc2ccc(S(=O)(=O)Nc3ccc(Cl)nn3)cc2)s1,–,50.1 µM (active)
Cc1cc(O)c(C(c2ccccc2)N2CCN(c3ccccc3F)CC2)c(=O)n1Cc1ccco1 (stereo not given),-38.4%,–
COc1cc(OC)cc(C(=O)Nc2ccc3nc(Nc4cccc(C(F)(F)F)c4)cc(C)c3c2)c1,-4.94%,–
COc1ccccc1NC(=O)c1sc2nc(C)c(C(=O)Nc3ccc(Cl)cc3)c(-c3ccc(Br)cc3)c2c1N,-20.6%,–
CCc1nnc(NC(=O)CSc2nnc(Cc3ccccc3)n2-c2ccc(OC)cc2)s1,8.5%,–
CCOc1cc(/C=C2\C(=N)N3N=C(C)SC3=NC2=O)ccc1OCCOc1ccccc1,-2.46%,–
O=C(CC1Oc2ccc(Cl)cc2NC1=O)NCc1ccccc1 (stereo not given),-8.67%,–
CSc1ccccc1-c1nnc(NC(=O)c2ccc3c(c2)OCCO3)o1,-2.66%,–
